Records with an inconclusive call do not appear. Active and inactive are the calls of the source. Rule for the calls: active = hit-call score of the fitted dose curve at least 0.9, where 1 is the maximum; inconclusive = response in the unintended direction; inactive = score below 0.9.
Tests used:
[1] = ArunA_NOG_NucleusCount: ArunA Biomedical's Neurite Outgrowth (NOG) Assay for Nucleus Count (AID 2283756)
Summary of the method: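 Viable neuron count, from Hoechst nuclei passing size and intensity gates, imaged at 20x on differentiated H9-derived human neurons. Exposure lasted 48 h from seeding; activity was scored relative to DMSO.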

[2] = ArunA_NOG_NeuriteLength: ArunA Biomedical's Neurite Outgrowth (NOG) Assay for Neurite Length (AID 2283757)
Summary of the method: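 Total neurite length per neuron, from traced βIII-tubulin-labelled processes longer than 10 um on viable Hoechst-gated cells, was scored as decrease from DMSO. Cells were hESC (H9)-derived neurons given 48 h chemical exposure immediately after seeding.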

[3] = ArunA_NOG_NeuritesPerNeuron: ArunA Biomedical's Neurite Outgrowth (NOG) Assay for Neurites Per Neuron (AID 2283758)
Summary of the method: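 Differentiated human H9-derived neurons exposed to chemicals for 48 h from seeding, then stained with Hoechst and βIII-tubulin/DyLight 488. Automated imaging counted neurites (processes >10 um) per valid neuron; loss of signal versus DMSO scored.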

[4] = ArunA_NOG_BranchPointsPerNeurite: ArunA Biomedical's Neurite Outgrowth (NOG) Assay for Branch Points Per Neurite (AID 2283759)
Summary of the method: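 Automated image analysis traced neurites (processes >10 um) from valid cell bodies after Hoechst and βIII-tubulin staining. hNN cells from H9 embryonic stem cells, 48 h exposure. Fitted bidirectionally against DMSO.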

[5] = system: zebrafish Estrogen Receptor (ESR2B), gene 317733; assay: ATG_zfER2b_XSP1: Attagene TRANS-FACTORIAL Multi-Species (XSP1) HepG2 Assay for zebrafish Estrogen Receptor (ESR2B) (AID 2283773)
Summary of the method: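 Multiplexed TRANS format in transfected HepG2 liver cells, chimeric NR-Gal4 from zebrafish ESR2B. 24 h dosing; medium contains 3 nM 6-alpha-fluorotestosterone. mRNA induction by RT-PCR/CE, positive direction vs DMSO.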

[6] = system: frog Estrogen Receptor (ESR2), gene 100174814; assay: ATG_frER2_XSP1: Attagene TRANS-FACTORIAL Multi-Species (XSP1) HepG2 Assay for frog Estrogen Receptor (ESR2) (AID 2283774)
Summary of the method: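 HepG2, transient MRTU transfection (GAL4-UAS reporters, exogenous NR-Gal4 chimeras); 24 h compound exposure; 3 nM 6α-fluorotestosterone co-added; total RNA → RT-PCR → 6-FAM primer extension → HpaI → CE. Positive direction vs DMSO.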

[7] = system: frog Estrogen Receptor (ESR1), gene 398734; assay: ATG_frER1_XSP1: Attagene TRANS-FACTORIAL Multi-Species (XSP1) HepG2 Assay for frog Estrogen Receptor (ESR1) (AID 2283777)
Summary of the method: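 Transient MRTU transfection, HepG2 (human liver); 24 h dosing, 3 nM 6α-fluorotestosterone co-added; RNA → RT-PCR → 6-FAM labeling → CE; upward activity vs DMSO.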

[8] = system: zebrafish Estrogen Receptor (ESR2A), gene 317734; assay: ATG_zfER2a_XSP1: Attagene TRANS-FACTORIAL Multi-Species (XSP1) HepG2 Assay for zebrafish Estrogen Receptor (ESR2A) (AID 2283778)
Summary of the method: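 Transient transfection of HepG2 (human liver) with MRTU constructs; chemical dosing for 24 h; medium contained 3 nM 6-alpha-fluorotestosterone to partly stimulate AR. RT-PCR/CE fluorescence of reporter transcripts; positive direction vs DMSO.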

[9] = target: chicken Estrogen Receptor (ESR1), ESR1 (gene 396099) (UniProt P06212); assay: ATG_chERa_XSP1: Attagene TRANS-FACTORIAL Multi-Species (XSP1) HepG2 Assay for chicken Estrogen Receptor (ESR1) (AID 2283779)
Chain of chicken Estrogen Receptor (ESR1), ESR1 (gene 396099) (P06212 whole entry, looked up, the tested form may be a part): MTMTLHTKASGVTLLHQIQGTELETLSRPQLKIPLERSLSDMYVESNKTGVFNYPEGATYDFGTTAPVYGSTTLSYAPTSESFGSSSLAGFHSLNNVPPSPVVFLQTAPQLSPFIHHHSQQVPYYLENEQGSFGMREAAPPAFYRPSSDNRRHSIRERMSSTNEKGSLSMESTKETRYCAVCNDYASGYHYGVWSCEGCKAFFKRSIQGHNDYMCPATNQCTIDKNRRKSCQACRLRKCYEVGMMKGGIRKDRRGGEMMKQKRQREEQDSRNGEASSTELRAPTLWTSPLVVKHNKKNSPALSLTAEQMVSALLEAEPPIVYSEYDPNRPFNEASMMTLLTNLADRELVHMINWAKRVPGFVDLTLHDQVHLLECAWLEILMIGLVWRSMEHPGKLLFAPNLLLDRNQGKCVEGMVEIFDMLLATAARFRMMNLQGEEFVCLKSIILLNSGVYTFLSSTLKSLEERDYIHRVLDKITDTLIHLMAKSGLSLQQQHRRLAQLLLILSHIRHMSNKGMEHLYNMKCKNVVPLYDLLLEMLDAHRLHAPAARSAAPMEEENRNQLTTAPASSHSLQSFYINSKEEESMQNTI
Summary of the method: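 Read-out: fluorescent reporter mRNA fragments resolved by capillary electrophoresis after RT-PCR and HpaI digestion. Transfected HepG2 cells carried chimeric NR-Gal4 constructs, were dosed 24 h with 3 nM 6-alpha-fluorotestosterone added, and activity was fitted upward relative to DMSO.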

[10] = system: turtle Estrogen Receptor (ESR1), gene 101933533; assay: ATG_trERa_XSP1: Attagene TRANS-FACTORIAL Multi-Species (XSP1) HepG2 Assay for turtle Estrogen Receptor (ESR1) (AID 2283781)
Summary of the method: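 Transfect HepG2 with reporter units → dose chemical 24 h (medium has 3 nM 6-alpha-fluorotestosterone) → isolate RNA, RT-PCR → FAM primer extension, HpaI digest → capillary electrophoresis; gain of signal vs DMSO.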

[11] = target: Estrogen receptor beta (Homo sapiens) (UniProt Q92731); assay: ATG_hERb_XSP1: Attagene TRANS-FACTORIAL Multi-Species (XSP1) HepG2 Assay for human Estrogen Receptor (ESR2) (AID 2283788)
Chain of Estrogen receptor beta (Homo sapiens) (Q92731 whole entry, looked up, the tested form may be a part): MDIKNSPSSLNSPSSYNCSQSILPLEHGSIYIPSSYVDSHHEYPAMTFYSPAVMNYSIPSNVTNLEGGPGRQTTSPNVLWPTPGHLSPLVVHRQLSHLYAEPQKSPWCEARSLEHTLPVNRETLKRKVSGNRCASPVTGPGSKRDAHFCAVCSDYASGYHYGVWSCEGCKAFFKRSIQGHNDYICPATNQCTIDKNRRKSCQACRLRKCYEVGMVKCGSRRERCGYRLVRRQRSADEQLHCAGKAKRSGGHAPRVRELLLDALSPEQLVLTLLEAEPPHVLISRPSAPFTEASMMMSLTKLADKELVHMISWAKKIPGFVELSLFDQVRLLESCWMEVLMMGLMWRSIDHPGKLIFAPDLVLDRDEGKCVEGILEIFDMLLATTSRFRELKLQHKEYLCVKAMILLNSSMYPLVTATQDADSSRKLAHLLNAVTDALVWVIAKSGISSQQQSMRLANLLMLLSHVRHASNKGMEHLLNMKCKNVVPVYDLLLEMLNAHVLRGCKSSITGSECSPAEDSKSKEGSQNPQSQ
Summary of the method: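 Transient MRTU transfection of HepG2; ERβ–GAL4 TRANS format; 24 h dosing; 3 nM 6α-fluorotestosterone co-added; RNA → RT-PCR → 6-FAM primer extension → CE; activity vs DMSO.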

[12] = target: GAL4 Transcription Factor (Internal Marker), GAL4 (gene 855828) (UniProt P04386); assay: ATG_GAL4_XSP1: Attagene TRANS-FACTORIAL Multi-Species (XSP1) HepG2 Assay for GAL4 Transcription Factor (Internal Marker) (AID 2283789)
Chain of GAL4 Transcription Factor (Internal Marker), GAL4 (gene 855828) (P04386 whole entry, looked up, the tested form may be a part): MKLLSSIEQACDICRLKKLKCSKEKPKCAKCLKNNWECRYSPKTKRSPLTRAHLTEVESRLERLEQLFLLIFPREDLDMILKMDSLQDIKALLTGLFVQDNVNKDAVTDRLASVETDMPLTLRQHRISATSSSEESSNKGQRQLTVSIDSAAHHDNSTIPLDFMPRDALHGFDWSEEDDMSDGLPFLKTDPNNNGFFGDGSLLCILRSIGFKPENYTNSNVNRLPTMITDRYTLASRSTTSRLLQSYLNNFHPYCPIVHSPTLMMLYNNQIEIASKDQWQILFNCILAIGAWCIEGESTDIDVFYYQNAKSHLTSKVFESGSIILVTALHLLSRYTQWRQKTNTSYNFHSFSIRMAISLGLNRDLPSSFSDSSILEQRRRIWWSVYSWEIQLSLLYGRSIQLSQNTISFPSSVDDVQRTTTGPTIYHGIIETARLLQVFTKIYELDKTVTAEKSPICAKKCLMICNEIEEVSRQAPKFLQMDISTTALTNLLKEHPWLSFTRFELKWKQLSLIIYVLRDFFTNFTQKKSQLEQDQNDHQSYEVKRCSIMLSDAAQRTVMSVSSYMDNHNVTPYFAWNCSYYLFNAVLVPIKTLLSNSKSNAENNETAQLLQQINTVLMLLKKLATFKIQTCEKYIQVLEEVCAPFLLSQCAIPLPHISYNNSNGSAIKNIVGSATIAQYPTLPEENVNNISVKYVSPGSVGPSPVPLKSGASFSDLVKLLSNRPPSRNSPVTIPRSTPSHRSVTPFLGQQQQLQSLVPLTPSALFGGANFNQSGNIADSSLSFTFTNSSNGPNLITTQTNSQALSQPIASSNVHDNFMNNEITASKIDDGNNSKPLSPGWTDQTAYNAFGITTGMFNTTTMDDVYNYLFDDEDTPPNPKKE
Summary of the method: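 This background-control endpoint measures GAL4-driven reporter mRNA via RT-PCR and capillary electrophoresis of labelled fragments. Transiently transfected HepG2 cells were treated 24 h, with 3 nM 6-alpha-fluorotestosterone included, and gain-of-signal was fitted against DMSO.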

[13] = ATG_M_06_XSP1: Attagene TRANS-FACTORIAL Multi-Species (XSP1) HepG2 Assay for M06 Transcription Factor (Internal Marker) (AID 2283790)
Summary of the method: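 This background-control readout tracks M06 reporter mRNA, measured by RT-PCR and capillary electrophoresis. HepG2 cells transiently carrying the GAL4-UAS reporter panel were dosed for 24 h with 3 nM 6-alpha-fluorotestosterone added for partial AR stimulation; increases were scored relative to DMSO.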

[14] = target: AR (gene 367) (UniProt P10275); assay: ACEA_AR_agonist_80hr: ACEA Biosciences xCELLigence Real-Time Cell Analysis on Androgen Receptor Agonism for Proliferation (AID 2283783);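 note: hits increase impedance growth signal above DMSO baseline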
Chain of AR (gene 367) (P10275 whole entry, looked up): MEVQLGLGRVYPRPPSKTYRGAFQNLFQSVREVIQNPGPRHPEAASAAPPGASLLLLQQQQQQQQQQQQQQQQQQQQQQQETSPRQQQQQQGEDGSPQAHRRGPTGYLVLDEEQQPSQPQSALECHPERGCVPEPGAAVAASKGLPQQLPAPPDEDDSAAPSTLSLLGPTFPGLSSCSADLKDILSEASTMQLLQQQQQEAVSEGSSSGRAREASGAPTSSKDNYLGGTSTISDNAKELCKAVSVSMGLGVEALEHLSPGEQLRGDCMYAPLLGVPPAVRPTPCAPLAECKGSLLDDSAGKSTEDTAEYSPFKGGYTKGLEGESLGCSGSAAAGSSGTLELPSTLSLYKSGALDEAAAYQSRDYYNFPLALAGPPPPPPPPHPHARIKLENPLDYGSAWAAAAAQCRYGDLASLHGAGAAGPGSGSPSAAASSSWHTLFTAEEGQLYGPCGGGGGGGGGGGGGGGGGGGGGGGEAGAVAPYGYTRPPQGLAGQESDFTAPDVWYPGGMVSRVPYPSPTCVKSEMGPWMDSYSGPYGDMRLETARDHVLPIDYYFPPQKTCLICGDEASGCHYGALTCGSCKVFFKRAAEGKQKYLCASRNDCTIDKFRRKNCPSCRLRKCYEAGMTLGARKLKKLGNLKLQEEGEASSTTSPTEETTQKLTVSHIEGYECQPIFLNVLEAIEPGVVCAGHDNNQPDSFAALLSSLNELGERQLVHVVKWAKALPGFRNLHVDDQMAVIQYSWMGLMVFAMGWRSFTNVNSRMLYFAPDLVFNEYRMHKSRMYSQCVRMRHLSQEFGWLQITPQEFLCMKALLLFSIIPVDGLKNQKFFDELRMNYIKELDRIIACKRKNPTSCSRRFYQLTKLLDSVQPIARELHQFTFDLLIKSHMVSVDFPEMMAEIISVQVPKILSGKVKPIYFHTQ
Summary of the method: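 Impedance (RT-CES) growth signal at 80 h post-dose; 22Rv1 cells, 8-pt 1:4 series, top 100 uM final, DMSO ≤0.5%; duplicate plates; gain-of-signal fit relative to DMSO baseline.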

[15] = STM_H9_NormalizedViability: Cytotoxicity Assessment at 120 hours in the Stemina devTOX quickPredict H9 human embryonic stem cell (hESC)-based Assay (AID 2283784)
Summary of the method: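 CellTiter-Fluor RFU, background-subtracted, expressed relative to 0.1% DMSO neutral control by plate. Pluripotent H9 cells; treatment with daily re-dosing. Plates carried 1uM methotrexate (positive) and 5 nM methotrexate (negative) references.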

With `O=C(CCCN1CCC(O)(c2ccc(Cl)cc2)CC1)c1ccc(F)cc1` the AC50 [1] was 78900 nM (active), the AC50 [2] was 78100 nM (active) and the AC50 [3] was 77900 nM (active). The AC50 [4] was 73300 nM (active).

With `OCC(CO)(CBr)CBr` the outcome [1] was “inactive”.

For `C[C@]12CC[C@@H]3c4ccc(O)cc4CC[C@H]3[C@@H]1C[C@@H](O)[C@@H]2O`, the AC50 [5] was 14.3 nM (active), the AC50 [6] was 27.9 nM (active) and the AC50 [7] was 27.9 nM (active). For the same molecule, the AC50 [8] was 15.7 nM (active), the AC50 [9] was 22.7 nM (active) and the AC50 [10] was 17.2 nM (active). The AC50 [11] was 10.5 nM (active), the outcome [12] was “inactive” and the outcome [13] was “inactive”.

With `O=C(c1ccccc1)c1ccccc1` the outcome [14] was “inactive” and the outcome [15] was “inactive”.

In the case of `CCCCCCC(C)(C)C(=O)O`, the outcome [14] is reported as “inactive”.

— PubChem BioAssay (EPA / NIEHS)
